Where two headings read alike, the source gives them in different places.
Assays:
Parameters in all cases: species or system human, MV4-11 + K-562 + COLO205 + SK-N-BE2 + OVCAR-8
[1] = system: ACVR1B; conditions: read-out: apparent Kd, n = 1
[2] = system: CAMK4; conditions: read-out: apparent Kd; compound concentrations: 100 nM and 1000 nM (sheet 'Samples'), CATDS: 0.20736458349595299; n = 1
[3] = system: COX5A; conditions: read-out: apparent Kd; compound concentrations: 100 nM and 1000 nM (sheet 'Samples'), CATDS: 0.27607589651393999; n = 1
[4] = system: DDR1; conditions: read-out: apparent Kd; compound concentrations: 100 nM and 1000 nM (sheet 'Samples'), CATDS: 0.21513236479032799; n = 1
[5] = system: ACVR2B; conditions: read-out: apparent Kd, n = 1
[6] = system: CSNK1A1; conditions: read-out: apparent Kd; compound concentrations:100 nM and 1000 nM (sheet 'Samples'); n = 1
[7] = system: CSNK1D; conditions: read-out: apparent Kd; compound concentrations:100 nM and 1000 nM (sheet 'Samples'); n = 1
[8] = system: CSNK1E; conditions: read-out: apparent Kd; compound concentrations:100 nM and 1000 nM (sheet 'Samples'); n = 1
[9] = system: TAOK1; conditions: read-out: apparent Kd; compound concentrations:100 nM and 1000 nM (sheet 'Samples'); n = 1
[10] = system: ACVR1; conditions: read-out: apparent Kd, n = 1
[11] = system: BCR; conditions: read-out: apparent Kd; compound concentrations:100 nM and 1000 nM (sheet 'Samples'); n = 1
[12] = system: BMPR1A; conditions: read-out: apparent Kd; compound concentrations:100 nM and 1000 nM (sheet 'Samples'); n = 1
[13] = system: CSNK2A1;CSNK2A3; conditions: read-out: apparent Kd; compound concentrations:100 nM and 1000 nM (sheet 'Samples'); n = 1
[14] = system: CSNK2A2; conditions: read-out: apparent Kd; compound concentrations:100 nM and 1000 nM (sheet 'Samples'); n = 1
[15] = system: GSK3A; conditions: read-out: apparent Kd; compound concentrations:100 nM and 1000 nM (sheet 'Samples'); n = 1
[16] = system: GSK3B; conditions: read-out: apparent Kd; compound concentrations:100 nM and 1000 nM (sheet 'Samples'); n = 1
[17] = system: JAK2; conditions: read-out: apparent Kd; compound concentrations:100 nM and 1000 nM (sheet 'Samples'); n = 1
[18] = system: TGFBR1; conditions: read-out: apparent Kd, n = 1
[19] = system: ADCK3; conditions: read-out: apparent Kd; compound concentrations: 100 nM and 1000 nM (sheet 'Samples'), CATDS: 9.7735008507333701E-2; n = 1
[20] = system: RET; conditions: read-out: apparent Kd; compound concentrations: 100 nM and 1000 nM (sheet 'Samples'), CATDS: 0.12802615197662401; n = 1
[21] = system: RIPK2; conditions: read-out: apparent Kd; compound concentrations: 100 nM and 1000 nM (sheet 'Samples'), CATDS: 0.29852587031983902; n = 1
[22] = system: RIPK3; conditions: read-out: apparent Kd; compound concentrations: 100 nM and 1000 nM (sheet 'Samples'), CATDS: 9.0295884260328696E-2; n = 1
[23] = system: ADCK1; conditions: read-out: apparent Kd; compound concentrations:100 nM and 1000 nM (sheet 'Samples'); n = 1
[24] = system: PIK3CA; conditions: read-out: apparent Kd; compound concentrations:100 nM and 1000 nM (sheet 'Samples'); n = 1
[25] = system: PIK3CD; conditions: read-out: apparent Kd; compound concentrations:100 nM and 1000 nM (sheet 'Samples'); n = 1
[26] = system: PKN1; conditions: read-out: apparent Kd; compound concentrations:100 nM and 1000 nM (sheet 'Samples'); n = 1
[27] = system: PKN2; conditions: read-out: apparent Kd; compound concentrations:100 nM and 1000 nM (sheet 'Samples'); n = 1
[28] = system: RAB5C; conditions: read-out: apparent Kd; compound concentrations:100 nM and 1000 nM (sheet 'Samples'); n = 1
[29] = system: TTN; conditions: read-out: apparent Kd; compound concentrations:100 nM and 1000 nM (sheet 'Samples'); n = 1
[30] = compound concentrations:100 nM and 1000 nM (sheet 'Samples')

Q: Which potency estimated from few doses ([1]; compound concentrations: 100 nM and 1000 nM (sheet 'Samples'), CATDS: 0.34398750715430798) does the source give for `COc1ccc2cc(-c3c(-c4ccncc4)nc(-c4ccc(S(C)=O)cc4)n3C)ccc2c1` (stereo not drawn) [SB-437013] here?
A: The potency estimated from few doses was 0.81 µM.

Q: What about the potency estimated from few doses [2] of the same compound?
A: The potency estimated from few doses was 2.24 µM.

Q: And the potency estimated from few doses [3]?
A: Its potency estimated from few doses is 1.19 µM.

Q: What about the potency estimated from few doses [4] of the same compound?
A: The potency estimated from few doses was 2.04 µM.

Q: For `Nc1nc(-c2ccccn2)c(-c2ccnc3ccccc23)s1` [GW548057X], which potency estimated from few doses [1, 30] is on record?
A: The potency estimated from few doses was 0.0762 µM.

Q: And the potency estimated from few doses [5, 30]?
A: The potency estimated from few doses was 1.79 µM.

Q: What about the potency estimated from few doses [6] of the same compound?
A: The potency estimated from few doses was 0.893 µM.

Q: What about the potency estimated from few doses [7] of the same compound?
A: Its potency estimated from few doses is 1.8 µM.

Q: And the potency estimated from few doses [8]?
A: The potency estimated from few doses was 2.1 µM.

Q: And the potency estimated from few doses [9]?
A: The potency estimated from few doses was 1.7 µM.

Q: Which results are given for `COc1cccc(-n2ncc3c(N/N=C/c4ccncc4)ncnc32)c1` [GW784752X]?
A: potency estimated from few doses [1, 30]: 0.725 µM; potency estimated from few doses [10, 30]: 0.119 µM; potency estimated from few doses [11]: 0.641 µM; potency estimated from few doses [12]: 1.13 µM; potency estimated from few doses [13]: 0.882 µM; potency estimated from few doses [14]: 0.252 µM; potency estimated from few doses [15]: 0.0472 µM; potency estimated from few doses [16]: 0.0756 µM; potency estimated from few doses [17]: 0.603 µM; potency estimated from few doses [18, 30]: 1.52 µM

Q: With `Cl.c1ccc(-c2ccc3c(Nc4ccc5[nH]ncc5c4)ccnc3c2)nc1` [GW440137A] as the compound, how does the potency estimated from few doses ([1]; compound concentrations: 100 nM and 1000 nM (sheet 'Samples'), CATDS: 0.112387102296717) read?
A: The potency estimated from few doses was 0.766 µM.

Q: What about the potency estimated from few doses ([10]; compound concentrations: 100 nM and 1000 nM (sheet 'Samples'), CATDS: 0.106513578189519) of the same compound?
A: The potency estimated from few doses was 0.904 µM.

Q: What about the potency estimated from few doses ([5]; compound concentrations: 100 nM and 1000 nM (sheet 'Samples'), CATDS: 0.67382048852526699) of the same compound?
A: The potency estimated from few doses was 0.0119 µM.

Q: What about the potency estimated from few doses [19] of the same compound?
A: The potency estimated from few doses was 1.2 µM.

Q: What about the potency estimated from few doses [20] of the same compound?
A: The potency estimated from few doses was 0.525 µM.

Q: What about the potency estimated from few doses [21] of the same compound?
A: Its potency estimated from few doses is 0.0589 µM.

Q: And the potency estimated from few doses [22]?
A: Its potency estimated from few doses is 1.6 µM.

Q: And the potency estimated from few doses ([18]; compound concentrations: 100 nM and 1000 nM (sheet 'Samples'), CATDS: 8.5016049032497404E-2)?
A: Its potency estimated from few doses is 2.06 µM.

Q: With `Cl.Cl.c1ccc(-c2cc3ccncc3cc2OC2CCNCC2)cc1.c1ccc(-c2cc3ccncc3cc2OC2CCNCC2)cc1` [GSK1122999D] as the compound, how does the potency estimated from few doses [1, 30] read?
A: Its potency estimated from few doses is 1.16 µM.

Q: What about the potency estimated from few doses [23] of the same compound?
A: Its potency estimated from few doses is 1.28 µM.

Q: And the potency estimated from few doses [24]?
A: Its potency estimated from few doses is 0.287 µM.

Q: And the potency estimated from few doses [25]?
A: The potency estimated from few doses was 0.179 µM.

Q: What about the potency estimated from few doses [26] of the same compound?
A: Its potency estimated from few doses is 2.03 µM.

Q: And the potency estimated from few doses [27]?
A: The potency estimated from few doses was 2.04 µM.

Q: What about the potency estimated from few doses [28] of the same compound?
A: The potency estimated from few doses was 1.19 µM.

Q: And the potency estimated from few doses [29]?
A: Its potency estimated from few doses is 0.886 µM.

From publication PMC11062922 (Nature Chemical Biology, 2023)
